BAZ2B block – blocks human BAZ2B; Potency, µM (series often up to 114 µM), actives largely listed as inhibitors; Q9UIF8; AID 504333; AlphaScreen BAZ2B-H3K14Ac peptide displacement; 360,000 tested, 4.4% active; further: nearly all actives have a fitted effect of over 60% in size
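AlphaScreen displacement of biotin-H3(5-23)K14Ac peptide (50 nM final) from BAZ2B (50 nM final) in PBS pH 7.4, 0.01% Tween-20; complex preformed 30 min RT, then compounds (top 110 uM) 30 min RT, beads 20 min dark.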
L3MBTL1 block – blocks human L3MBTL1 | Q9Y468 | AlphaScreen L3MBTL1–H3K9me1 peptide binding | Potency, µM (top dose mostly 57.1 µM), most hits filed as inhibitors | 230,000 tested, 0.66% active | AID 485360; further: nearly all actives have a fitted effect of over 60% in size
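Displacement of a biotinylated histone H3(1-15) peptide monomethylated at Lys9 (75 nM) from L3MBTL1 (50 nM) was measured by AlphaScreen after a 30 min room-temperature compound incubation; cefsulodin titration served as intraplate control.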
HP1b binding inh – HP1-beta chromodomain-methylated histone interaction inhibition. P83916. AlphaScreen HP1-beta / biotin-H3K9me3 peptide binding. Potency, µM (doses to about 114 µM), most hits filed as inhibitors. 390,000 tested, 0.56% active; further: nearly all actives have a fitted effect of over 70% in size
Target sequence (P83916 whole entry, looked up): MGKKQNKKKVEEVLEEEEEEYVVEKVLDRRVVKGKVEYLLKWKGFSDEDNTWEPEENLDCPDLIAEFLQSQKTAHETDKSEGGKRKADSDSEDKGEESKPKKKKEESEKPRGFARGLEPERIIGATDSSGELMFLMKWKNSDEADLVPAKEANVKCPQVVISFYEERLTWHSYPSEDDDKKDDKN
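Compound inhibition of the preformed complex between 50 nM HP1-beta and 50 nM biotinylated H3K9me3 peptide was read by AlphaScreen. Buffer was PBS pH 7.4 with 0.01% Tween-20. Incubations ran 30 min at room temperature, with 10 ug/mL donor/acceptor beads.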
JMJD2A Tudor inh – JMJD2A Tudor domain (human) inhibition | O75164 | AlphaScreen JMJD2A-Tudor / H3K4me3 peptide binding | Potency, µM (top dose mostly 114 µM), hits mostly inhibitors | 390,000 tested, 4.4% active; further: nearly all actives have a fitted effect of over 50% in size
G9a block – blocks human histone lysine methyltransferase G9a | Q96KQ7 | 350,000 tested, 8.8% active | Potency, µM (highest dose often 102 µM), usual class: inhibitors | G9a H3K9 monomethylation, AlphaScreen, 2 h; further: nearly all actives have a fitted effect of over 75% in size
Target sequence (Q96KQ7 913-1193 limits assumed): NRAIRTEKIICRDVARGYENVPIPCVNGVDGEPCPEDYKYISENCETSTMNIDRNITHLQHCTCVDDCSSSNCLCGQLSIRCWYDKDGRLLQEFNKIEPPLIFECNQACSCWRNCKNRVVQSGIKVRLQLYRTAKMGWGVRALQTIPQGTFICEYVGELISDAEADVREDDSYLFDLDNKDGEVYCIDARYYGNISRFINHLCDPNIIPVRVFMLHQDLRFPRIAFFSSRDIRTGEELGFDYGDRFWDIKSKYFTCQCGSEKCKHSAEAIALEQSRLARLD
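Step 1: enzyme (final 20 nM) with compound, 15 min RT. Step 2: substrate peptide 500 nM and SAM 20 uM, 2 h RT. Step 3: anti-H3K9me1 antibody and AlphaScreen beads, 10 min, then plate read.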
GLS inh – inhibitors of human glutaminase (GLS); GLS enzymatic activity, qHTS titration; O94925; Potency, µM (titrated, usually from 45.5 µM), hits mostly inhibitors; 410,000 tested, 0.21% active
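Two-point fluorescence kinetic (t0, 30 min RT) for hKGA; glutamate detected via glutamate oxidase–HRP–Amplex Red. Substrate: 1 mM L-glutamine solution; buffer 45 mM KH2PO4, pH 8.2.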
Of the large screens only hits and unclear results are named; the others gave an inactive call. The list is not random: actives were taken first. Their share in the collection is about 10%. The call rests on the fitted dose curve; in most records, active means well fitted curve in the direction sought with a large enough effect; inconclusive means small, poorly fitted or top-dose-only effect, or another doubt; inactive means no such curve, though single readings can be large; an effect the other way counts as inactive or inconclusive.

Cc1cccc2c1-c1sc(C(=O)N(C)c3cccc(C(F)(F)F)c3)cc1CO2	none (no result: L3MBTL1 block)
O=c1nc(N2CCCCC2)nc(Nc2ccccc2)[nH]1	G9a block inconclusive (no result: L3MBTL1 block)
S=c1[nH]nc(C2CC2c2ccc(Cl)cc2)n1-c1ccc(Cl)cc1 (stereo not given)	BAZ2B block inconclusive, JMJD2A Tudor inh inconclusive, G9a block inconclusive
COc1ccc(CC(=O)NCC(c2cccs2)S(=O)(=O)c2ccc(Cl)cc2)cc1 (stereo not given)	BAZ2B block inconclusive, HP1b binding inh 10µM, JMJD2A Tudor inh 18µM, G9a block 8.9µM, GLS inh inconclusive (no result: L3MBTL1 block)
O=C(NCc1ccco1)c1cccs1	G9a block 40µM
Cc1ccc2[nH]c(=O)c(C(c3nnnn3CC3CCCO3)N3CCc4ccccc4C3)cc2c1 (stereo not given)	BAZ2B block inconclusive, G9a block 2µM (no result: L3MBTL1 block)
O=C(CN1CCN(c2ccccc2F)CC1)c1ccc(O)cc1O	none (no result: L3MBTL1 block)
Cc1cc(C)c2cc(CN(CCO)Cc3nnnn3Cc3ccccc3)c(=O)[nH]c2c1	G9a block 39.8µM
COc1ccc(NC(=O)CSc2n[nH]c(-c3ccco3)n2)cc1	BAZ2B block inconclusive
CC(=O)Nc1ccc(NC(=O)C/C(C)=N/NC(=O)C(=O)N2CCCC2)cc1	G9a block 35µM
O=C(O)Cc1cccc(-c2cc(CCCCCCc3ccc(O[C@H]4O[C@H](CO)[C@@H](O)[C@H](O)[C@@H]4O)c(-c4cccc(CC(=O)O)c4)c3)ccc2O[C@H]2O[C@H](CO)[C@@H](O)[C@H](O)[C@@H]2O)c1	none (no result: BAZ2B block, L3MBTL1 block, HP1b binding inh, JMJD2A Tudor inh, G9a block)
CC(=O)c1nnn(-c2nc(C#N)nc(N3CCOCC3)n2)c1C	none (no result: BAZ2B block, L3MBTL1 block, G9a block, GLS inh)
S=c1[nH]nc(-c2cc(-c3ccccc3)n[nH]2)n1/N=C/C=C/c1ccccc1	JMJD2A Tudor inh inconclusive, G9a block 8.9µM
Cc1ccc(C(=O)CSC2=C(C#N)C(c3ccco3)CC(=O)N2)c(C)c1 (stereo not given)	L3MBTL1 block inconclusive, JMJD2A Tudor inh 50µM, G9a block inconclusive (no result: BAZ2B block)
Cc1cccc(OCC(=O)NCC2(N3CCN(C)CC3)CCCCC2)c1C	none (no result: L3MBTL1 block)
N=C1/C(=C\c2coc3ccccc3c2=O)C(=O)N=C2SC(c3ccncc3)=NN12	BAZ2B block inconclusive, HP1b binding inh inconclusive, JMJD2A Tudor inh 56.2µM, G9a block inconclusive, GLS inh inconclusive (no result: L3MBTL1 block)
Cc1ccc(/C=N/n2c(-c3ccco3)n[nH]c2=S)cc1	BAZ2B block inconclusive, HP1b binding inh 56µM, JMJD2A Tudor inh 10µM, G9a block 0.63µM, GLS inh inconclusive
COc1cccc(-c2cncnc2N(C)Cc2ccco2)c1	none (no result: BAZ2B block, L3MBTL1 block, HP1b binding inh, JMJD2A Tudor inh, GLS inh)
Cc1[nH]c2ccccc2c1CCN(Cc1cccnc1)C(=S)NC(C)(C)C	BAZ2B block inconclusive, JMJD2A Tudor inh inconclusive, G9a block inconclusive (no result: L3MBTL1 block)
CCOC(=O)c1c(NC(=O)c2cc(=O)c3cc(Cl)ccc3o2)sc(C)c1C	none (no result: L3MBTL1 block)
O=C(CN1CCN(c2ccc(F)cc2)CC1)c1ccc(O)cc1O	BAZ2B block inconclusive, G9a block 79µM (no result: L3MBTL1 block)
Cc1ccc(S(=O)(=O)N2CCOCC2)cc1NC(=O)CNCC1CCCCC1	JMJD2A Tudor inh 4µM, G9a block 10µM (no result: BAZ2B block)
COc1ccc(-n2cc3c(c2-c2cccc(Br)c2)c(=O)n(C)c(=O)n3C)cc1OC	none (no result: L3MBTL1 block)
COc1cccc(Cn2nnc(C(=O)NCc3ccc(Cl)cc3Cl)c2N)c1	none (no result: L3MBTL1 block)
O=C1N=c2ccccc2=C1c1c(O)n(-c2cccc(F)c2)[nH]c1=O	BAZ2B block inconclusive, HP1b binding inh inconclusive, JMJD2A Tudor inh inconclusive, G9a block 3.98µM, GLS inh inconclusive
C[N+]1(CC(=O)OC2CCCCCCCCCCC2)CCCC1	JMJD2A Tudor inh inconclusive, G9a block inconclusive (no result: L3MBTL1 block)
CCS(=O)(=O)NC(C)C(c1cccs1)N1CCN(c2ccc(OC)cc2)CC1 (stereo not given)	G9a block 14µM (no result: BAZ2B block, L3MBTL1 block)
CC(=O)NC(CC(=O)Nc1ccc(S(=O)(=O)N2CCCC2)cc1)c1ccccc1 (stereo not given)	G9a block 28.2µM (no result: BAZ2B block)
COc1ccc(OC)c(S(=O)(=O)NCCc2sc(-c3cccnc3)nc2C)c1	none (no result: L3MBTL1 block)
COc1ccc(C2C(C(=O)Nc3ccccc3)=C(C)Nc3nc(-c4ccc(Cl)cc4)nn32)cc1 (stereo not given)	none (no result: L3MBTL1 block)
COc1ccc(N2CCN(C(=O)c3cc(N4C(=O)C5C6CCC(C6)C5C4=O)ccc3Cl)CC2)cc1 (stereo not given)	BAZ2B block inconclusive, G9a block 40µM
CC(C(=O)NC1CCCC1)N(C(=O)c1ccc(-c2ccccc2)[nH]1)c1ccccc1F (stereo not given)	BAZ2B block inconclusive, JMJD2A Tudor inh 22µM
C/C(=N\NC(=O)c1ccc(Br)o1)c1cc2c(cc1NC(=O)CCC(=O)O)OCO2	BAZ2B block inconclusive, G9a block 3.2µM (no result: L3MBTL1 block)
O=C(Nc1ccc2c(c1)OCO2)c1ccc(Br)o1	BAZ2B block inconclusive (no result: L3MBTL1 block)
CC(/C=C/c1ccc(N(C)C)cc1)=N\N=C1\NC(=O)CC(C(=O)Nc2ccccc2)S1 (stereo not given)	BAZ2B block inconclusive, JMJD2A Tudor inh inconclusive, G9a block inconclusive
CCOc1ccccc1C(=O)Nc1cc2c(cc1N1CCOCC1)n(C)c(=O)n2C	BAZ2B block inconclusive (no result: L3MBTL1 block)
COc1ccc2c(c1)c1nnc(SC)nc1n2Cc1ccccc1	none (no result: BAZ2B block, L3MBTL1 block, G9a block, GLS inh)
O=C(CSc1ccc2nnc(-c3ccc(Cl)cc3)n2n1)N1CCCC1	G9a block 35µM
CCc1ccc2[nH]c(=O)c(C(c3nnnn3Cc3ccco3)N3CCC(C)CC3)cc2c1 (stereo not given)	G9a block 56µM (no result: L3MBTL1 block)
Cc1ccc(/C=N/c2sc3c(c2C#N)CCCCC3)o1	BAZ2B block 28µM, HP1b binding inh inconclusive, JMJD2A Tudor inh 56µM, G9a block 14µM
Fc1ccc(N/N=C2/CC(c3ccccc3)Oc3ccccc32)c(F)c1 (stereo not given)	BAZ2B block inconclusive, JMJD2A Tudor inh inconclusive, G9a block 10µM
CCN(CC(=O)Nc1ccc(C(=O)Nc2ccc(OC)cc2)cc1)Cc1nc2ccccc2c(=O)[nH]1	G9a block 35µM
O=C(CSc1nc2c(c(=O)[nH]1)CCC2)Nc1cccc(O)c1	none (no result: L3MBTL1 block)
CC(=O)Nc1ccc(-c2csc(N/N=C(/C)c3ccccc3)n2)cc1	BAZ2B block inconclusive, JMJD2A Tudor inh inconclusive, G9a block 17.8µM (no result: L3MBTL1 block)
CCc1nn(CC(=O)Nc2ccc(NC(C)=O)cc2)c(=O)c2cc3sccc3n12	none (no result: L3MBTL1 block)
CC(=O)Nc1ccc(S(=O)(=O)NNC(=S)NCc2ccco2)cc1	JMJD2A Tudor inh inconclusive, G9a block 32µM (no result: L3MBTL1 block)
Cc1ccc(NC2=CC(=O)C(=O)c3ccccc32)c(C)c1	BAZ2B block inconclusive
CC(C)CN(C(=O)CSc1nn(-c2ccc(Cl)cc2)c(=S)s1)C1CCS(=O)(=O)C1 (stereo not given)	G9a block 20µM
COC(=O)c1sc(SC)c(S(=O)(=O)C(C)C)c1N/N=C(\C#N)C(=O)c1ccccc1	JMJD2A Tudor inh inconclusive, G9a block 45µM
COC(=O)CC(=O)CSc1nc2cc(C(=O)NCC(C)C)ccc2c(=O)n1CCc1ccccc1	none (no result: L3MBTL1 block)
O=C(CSc1nnc(-c2ccncc2)o1)c1cccc([N+](=O)[O-])c1	none
CC(C)(C)OC(=O)N1CCN(c2nc(-c3cccs3)nc3ccccc23)CC1	none (no result: BAZ2B block, L3MBTL1 block, G9a block, GLS inh)

Compound activity from PubChem.
